SMILES strings stand for the structures.

The target in test [1] is Tyrosine-protein kinase Fer (Homo sapiens) (UniProt P16591). The settings on record: at 1 µM.
Test [2] addresses Tyrosine-protein kinase Fes/Fps (Homo sapiens) (UniProt P07332). The settings on record: at 0.1 µM.
Test [3] has the same target. The settings on record: at 1 µM.
Test [4] has as its target Fibroblast growth factor receptor 1 (Homo sapiens) (UniProt P11362). The settings on record: at 0.1 µM.
Test [5] has the same target. The settings on record: at 1 µM.
For test [6], the target named is Fibroblast growth factor receptor 2 (Homo sapiens) (UniProt P21802). The settings on record: at 0.1 µM.
Test [7] shares this target. The settings on record: at 1 µM.
The target of test [8] is Fibroblast growth factor receptor 3 (Homo sapiens) (UniProt P22607). The settings on record: at 0.1 µM.
Chain of Fibroblast growth factor receptor 3 (Homo sapiens) (P22607 23-806 limits assumed): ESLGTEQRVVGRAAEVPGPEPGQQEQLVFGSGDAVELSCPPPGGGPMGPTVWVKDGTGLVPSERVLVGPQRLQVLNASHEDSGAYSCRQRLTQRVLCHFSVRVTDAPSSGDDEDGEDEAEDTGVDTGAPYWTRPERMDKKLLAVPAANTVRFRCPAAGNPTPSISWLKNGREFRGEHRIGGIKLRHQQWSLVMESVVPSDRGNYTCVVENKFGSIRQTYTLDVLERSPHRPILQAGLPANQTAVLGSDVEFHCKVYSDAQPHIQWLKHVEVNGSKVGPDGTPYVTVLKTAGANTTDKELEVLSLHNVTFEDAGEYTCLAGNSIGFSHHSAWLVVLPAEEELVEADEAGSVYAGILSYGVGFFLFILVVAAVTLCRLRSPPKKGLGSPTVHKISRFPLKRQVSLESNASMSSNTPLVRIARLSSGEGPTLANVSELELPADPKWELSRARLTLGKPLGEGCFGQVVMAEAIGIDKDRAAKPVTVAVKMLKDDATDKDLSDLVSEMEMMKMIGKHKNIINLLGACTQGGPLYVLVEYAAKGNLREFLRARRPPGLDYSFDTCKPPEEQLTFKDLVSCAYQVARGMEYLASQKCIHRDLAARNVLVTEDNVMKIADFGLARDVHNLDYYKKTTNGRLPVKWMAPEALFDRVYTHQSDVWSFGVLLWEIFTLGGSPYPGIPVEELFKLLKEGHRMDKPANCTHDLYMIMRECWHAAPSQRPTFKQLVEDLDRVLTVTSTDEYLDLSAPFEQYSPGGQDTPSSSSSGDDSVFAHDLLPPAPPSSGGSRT
Test [9] has the same target. The settings on record: at 1 µM.
The target of test [10] is Fibroblast growth factor receptor 4 (Homo sapiens) (UniProt P22455). The settings on record: at 0.1 µM.
Chain of Fibroblast growth factor receptor 4 (Homo sapiens) (P22455 22-802 limits assumed): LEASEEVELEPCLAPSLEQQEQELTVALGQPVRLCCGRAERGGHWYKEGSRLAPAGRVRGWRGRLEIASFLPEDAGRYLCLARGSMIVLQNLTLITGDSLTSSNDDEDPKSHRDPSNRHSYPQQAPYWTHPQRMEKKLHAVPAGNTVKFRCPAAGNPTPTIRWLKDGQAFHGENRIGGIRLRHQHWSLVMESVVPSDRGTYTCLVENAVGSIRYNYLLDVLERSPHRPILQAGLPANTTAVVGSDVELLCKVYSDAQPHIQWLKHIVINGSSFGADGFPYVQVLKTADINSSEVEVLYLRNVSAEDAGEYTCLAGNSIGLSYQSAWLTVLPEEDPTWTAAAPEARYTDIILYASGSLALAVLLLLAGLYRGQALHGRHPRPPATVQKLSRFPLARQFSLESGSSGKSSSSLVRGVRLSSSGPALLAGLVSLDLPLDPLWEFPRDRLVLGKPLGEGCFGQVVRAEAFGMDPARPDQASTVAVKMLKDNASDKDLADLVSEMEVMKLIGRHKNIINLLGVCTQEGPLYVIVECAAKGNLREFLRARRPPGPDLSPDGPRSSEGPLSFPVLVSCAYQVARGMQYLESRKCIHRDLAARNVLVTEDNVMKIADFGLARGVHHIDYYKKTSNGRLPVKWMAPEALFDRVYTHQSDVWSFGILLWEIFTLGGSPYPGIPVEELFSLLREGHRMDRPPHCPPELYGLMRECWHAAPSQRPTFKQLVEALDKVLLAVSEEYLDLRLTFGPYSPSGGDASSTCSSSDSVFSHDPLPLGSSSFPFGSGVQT
Test [11] has the same target. The settings on record: at 1 µM.
For test [12], the target named is Tyrosine-protein kinase Fgr (Homo sapiens) (UniProt P09769). The settings on record: at 0.1 µM.
Chain of Tyrosine-protein kinase Fgr (Homo sapiens) (P09769 2-529 limits assumed): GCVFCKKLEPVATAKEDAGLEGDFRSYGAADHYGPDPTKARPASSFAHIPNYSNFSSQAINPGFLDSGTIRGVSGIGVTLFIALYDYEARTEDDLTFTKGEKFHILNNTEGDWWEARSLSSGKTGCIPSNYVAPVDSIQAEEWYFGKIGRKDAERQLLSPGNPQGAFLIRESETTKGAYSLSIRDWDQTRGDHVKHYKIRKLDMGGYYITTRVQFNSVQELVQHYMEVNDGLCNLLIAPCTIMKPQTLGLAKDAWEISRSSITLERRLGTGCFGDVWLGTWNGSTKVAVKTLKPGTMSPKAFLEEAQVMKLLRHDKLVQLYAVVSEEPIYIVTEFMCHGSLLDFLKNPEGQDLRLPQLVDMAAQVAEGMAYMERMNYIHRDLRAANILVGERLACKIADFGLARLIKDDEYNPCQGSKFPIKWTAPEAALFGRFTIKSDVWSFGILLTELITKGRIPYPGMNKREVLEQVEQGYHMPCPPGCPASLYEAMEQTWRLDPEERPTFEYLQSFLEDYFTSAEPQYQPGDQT
Test [13] shares this target. The settings on record: at 1 µM.
Test [14] deals with Vascular endothelial growth factor receptor 1 (Homo sapiens) (UniProt P17948). The settings on record: at 0.1 µM.
Test [15] has the same target. The settings on record: at 1 µM.
Test [16] addresses Receptor-type tyrosine-protein kinase FLT3 (Homo sapiens) (UniProt P36888). The settings on record: at 0.1 µM.
The target is the same in test [17]. The settings on record: at 1 µM.
Test [18] has as its system T1, Receptor-type tyrosine-protein kinase FLT3 (Homo sapiens), P36888 [D835Y].
T1 sequence (whole entry): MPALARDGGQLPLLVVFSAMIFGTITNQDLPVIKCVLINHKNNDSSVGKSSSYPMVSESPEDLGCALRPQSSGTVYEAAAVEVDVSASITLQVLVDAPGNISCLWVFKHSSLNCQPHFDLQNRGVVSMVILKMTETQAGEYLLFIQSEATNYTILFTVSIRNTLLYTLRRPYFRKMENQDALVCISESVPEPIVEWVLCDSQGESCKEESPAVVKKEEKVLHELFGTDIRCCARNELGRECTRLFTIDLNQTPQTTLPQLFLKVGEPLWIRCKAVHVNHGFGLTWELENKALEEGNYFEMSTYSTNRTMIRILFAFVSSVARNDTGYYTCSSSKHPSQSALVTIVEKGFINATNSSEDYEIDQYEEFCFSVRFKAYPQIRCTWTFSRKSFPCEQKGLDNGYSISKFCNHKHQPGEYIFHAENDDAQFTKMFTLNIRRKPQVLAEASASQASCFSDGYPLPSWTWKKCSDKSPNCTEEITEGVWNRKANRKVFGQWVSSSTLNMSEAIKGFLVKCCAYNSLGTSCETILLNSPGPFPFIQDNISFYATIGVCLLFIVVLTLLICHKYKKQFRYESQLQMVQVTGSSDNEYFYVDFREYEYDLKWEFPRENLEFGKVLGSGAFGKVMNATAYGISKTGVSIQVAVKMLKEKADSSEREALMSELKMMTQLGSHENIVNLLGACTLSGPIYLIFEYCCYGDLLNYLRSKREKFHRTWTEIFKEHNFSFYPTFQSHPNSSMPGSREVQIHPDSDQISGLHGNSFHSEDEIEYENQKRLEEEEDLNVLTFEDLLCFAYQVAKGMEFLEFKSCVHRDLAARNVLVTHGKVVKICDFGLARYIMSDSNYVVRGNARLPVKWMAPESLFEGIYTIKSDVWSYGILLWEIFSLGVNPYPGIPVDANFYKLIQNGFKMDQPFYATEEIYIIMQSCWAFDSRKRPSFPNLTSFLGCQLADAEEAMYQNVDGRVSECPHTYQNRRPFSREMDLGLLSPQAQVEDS
The settings on record: at 0.1 µM.

The target in test [19] is Non-receptor tyrosine-protein kinase TYK2 (Homo sapiens) (UniProt P29597). The settings on record: at 1 µM.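 Further: values are mean percent inhibition of TYK2 kinase.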
Chain of Non-receptor tyrosine-protein kinase TYK2 (Homo sapiens) (P29597 whole entry): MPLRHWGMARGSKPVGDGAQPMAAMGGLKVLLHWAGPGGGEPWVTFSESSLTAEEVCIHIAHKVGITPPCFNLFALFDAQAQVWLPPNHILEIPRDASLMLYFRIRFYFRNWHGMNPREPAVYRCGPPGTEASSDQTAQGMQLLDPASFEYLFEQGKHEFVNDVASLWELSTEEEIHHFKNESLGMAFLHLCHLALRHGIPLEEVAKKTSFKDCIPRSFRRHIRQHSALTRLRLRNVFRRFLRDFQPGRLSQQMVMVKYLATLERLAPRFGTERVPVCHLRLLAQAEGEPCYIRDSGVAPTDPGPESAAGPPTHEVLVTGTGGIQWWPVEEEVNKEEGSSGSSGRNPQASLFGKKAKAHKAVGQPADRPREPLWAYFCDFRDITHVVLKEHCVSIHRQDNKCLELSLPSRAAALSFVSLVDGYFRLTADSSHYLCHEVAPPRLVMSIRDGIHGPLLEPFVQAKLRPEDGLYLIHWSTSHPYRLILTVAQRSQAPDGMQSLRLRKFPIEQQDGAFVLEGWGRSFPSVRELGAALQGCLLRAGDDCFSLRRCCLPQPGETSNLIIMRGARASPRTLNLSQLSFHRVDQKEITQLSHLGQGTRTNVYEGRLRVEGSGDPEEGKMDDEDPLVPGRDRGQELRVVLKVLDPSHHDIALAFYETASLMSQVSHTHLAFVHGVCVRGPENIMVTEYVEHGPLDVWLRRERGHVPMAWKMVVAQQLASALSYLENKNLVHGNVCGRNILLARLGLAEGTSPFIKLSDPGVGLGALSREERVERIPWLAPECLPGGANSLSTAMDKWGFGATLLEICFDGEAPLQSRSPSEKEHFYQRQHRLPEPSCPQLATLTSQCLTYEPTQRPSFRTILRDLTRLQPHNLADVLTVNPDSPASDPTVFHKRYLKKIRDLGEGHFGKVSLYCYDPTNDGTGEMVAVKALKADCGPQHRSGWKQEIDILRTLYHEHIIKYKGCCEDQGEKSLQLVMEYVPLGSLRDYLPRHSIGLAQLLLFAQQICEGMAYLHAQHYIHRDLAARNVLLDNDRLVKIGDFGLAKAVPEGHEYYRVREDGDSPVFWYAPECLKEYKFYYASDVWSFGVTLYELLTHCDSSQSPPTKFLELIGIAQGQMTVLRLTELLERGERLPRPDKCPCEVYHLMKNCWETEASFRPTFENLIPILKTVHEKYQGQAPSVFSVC
In test [20] the target is T2, Tyrosine-protein kinase receptor TYRO3 (Homo sapiens) (UniProt Q06418).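 Further: reported percentages are averaged inhibition values of TYRO3 kinase activity.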
T2 sequence (whole entry): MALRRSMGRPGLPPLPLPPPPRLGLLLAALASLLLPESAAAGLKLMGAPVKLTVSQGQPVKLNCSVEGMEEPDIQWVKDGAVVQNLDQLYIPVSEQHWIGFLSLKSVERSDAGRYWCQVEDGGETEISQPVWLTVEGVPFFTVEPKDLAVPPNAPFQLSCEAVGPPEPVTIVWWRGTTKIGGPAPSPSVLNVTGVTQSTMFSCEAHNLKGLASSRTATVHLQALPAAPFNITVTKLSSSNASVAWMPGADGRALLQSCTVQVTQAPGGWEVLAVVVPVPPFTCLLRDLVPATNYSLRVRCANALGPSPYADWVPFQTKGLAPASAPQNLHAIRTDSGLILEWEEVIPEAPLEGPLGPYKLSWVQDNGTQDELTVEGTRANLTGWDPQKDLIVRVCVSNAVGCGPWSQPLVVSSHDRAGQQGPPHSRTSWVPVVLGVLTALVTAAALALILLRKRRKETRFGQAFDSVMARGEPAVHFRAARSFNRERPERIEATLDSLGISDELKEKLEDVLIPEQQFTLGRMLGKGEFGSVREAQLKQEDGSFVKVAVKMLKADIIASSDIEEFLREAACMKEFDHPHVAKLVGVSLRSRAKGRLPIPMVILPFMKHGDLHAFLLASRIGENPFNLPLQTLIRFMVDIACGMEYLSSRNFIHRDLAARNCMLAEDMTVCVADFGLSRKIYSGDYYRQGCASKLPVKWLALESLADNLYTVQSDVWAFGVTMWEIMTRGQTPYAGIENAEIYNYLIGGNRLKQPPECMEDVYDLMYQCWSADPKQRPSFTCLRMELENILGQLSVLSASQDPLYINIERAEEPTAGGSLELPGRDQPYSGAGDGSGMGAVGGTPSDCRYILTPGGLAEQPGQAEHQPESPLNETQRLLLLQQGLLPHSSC
The settings on record: at 0.1 µM.

Chain of Tyrosine-protein kinase Fer (Homo sapiens) (P16591 whole entry, looked up): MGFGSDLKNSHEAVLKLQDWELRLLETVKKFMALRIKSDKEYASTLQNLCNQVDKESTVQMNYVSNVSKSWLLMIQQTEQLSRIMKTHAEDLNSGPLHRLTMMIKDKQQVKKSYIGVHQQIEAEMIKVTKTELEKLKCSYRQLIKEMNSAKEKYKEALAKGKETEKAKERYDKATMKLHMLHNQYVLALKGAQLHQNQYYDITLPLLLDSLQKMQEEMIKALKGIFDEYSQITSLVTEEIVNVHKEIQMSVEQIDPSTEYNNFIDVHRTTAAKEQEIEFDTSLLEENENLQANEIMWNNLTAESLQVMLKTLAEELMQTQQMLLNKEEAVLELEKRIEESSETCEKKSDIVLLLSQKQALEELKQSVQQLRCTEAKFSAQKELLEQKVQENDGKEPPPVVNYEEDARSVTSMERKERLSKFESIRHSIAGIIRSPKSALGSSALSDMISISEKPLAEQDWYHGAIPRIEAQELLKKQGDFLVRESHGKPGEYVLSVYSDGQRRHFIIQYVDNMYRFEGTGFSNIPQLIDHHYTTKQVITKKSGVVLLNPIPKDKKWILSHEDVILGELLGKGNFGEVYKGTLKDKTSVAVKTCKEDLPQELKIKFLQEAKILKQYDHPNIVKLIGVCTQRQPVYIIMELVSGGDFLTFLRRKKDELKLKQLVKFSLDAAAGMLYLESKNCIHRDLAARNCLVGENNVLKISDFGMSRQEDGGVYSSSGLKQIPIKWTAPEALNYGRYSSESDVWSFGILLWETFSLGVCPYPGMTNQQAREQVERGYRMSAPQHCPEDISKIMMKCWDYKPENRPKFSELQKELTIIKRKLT
Chain of Fibroblast growth factor receptor 1 (Homo sapiens) (P11362 22-822 limits assumed): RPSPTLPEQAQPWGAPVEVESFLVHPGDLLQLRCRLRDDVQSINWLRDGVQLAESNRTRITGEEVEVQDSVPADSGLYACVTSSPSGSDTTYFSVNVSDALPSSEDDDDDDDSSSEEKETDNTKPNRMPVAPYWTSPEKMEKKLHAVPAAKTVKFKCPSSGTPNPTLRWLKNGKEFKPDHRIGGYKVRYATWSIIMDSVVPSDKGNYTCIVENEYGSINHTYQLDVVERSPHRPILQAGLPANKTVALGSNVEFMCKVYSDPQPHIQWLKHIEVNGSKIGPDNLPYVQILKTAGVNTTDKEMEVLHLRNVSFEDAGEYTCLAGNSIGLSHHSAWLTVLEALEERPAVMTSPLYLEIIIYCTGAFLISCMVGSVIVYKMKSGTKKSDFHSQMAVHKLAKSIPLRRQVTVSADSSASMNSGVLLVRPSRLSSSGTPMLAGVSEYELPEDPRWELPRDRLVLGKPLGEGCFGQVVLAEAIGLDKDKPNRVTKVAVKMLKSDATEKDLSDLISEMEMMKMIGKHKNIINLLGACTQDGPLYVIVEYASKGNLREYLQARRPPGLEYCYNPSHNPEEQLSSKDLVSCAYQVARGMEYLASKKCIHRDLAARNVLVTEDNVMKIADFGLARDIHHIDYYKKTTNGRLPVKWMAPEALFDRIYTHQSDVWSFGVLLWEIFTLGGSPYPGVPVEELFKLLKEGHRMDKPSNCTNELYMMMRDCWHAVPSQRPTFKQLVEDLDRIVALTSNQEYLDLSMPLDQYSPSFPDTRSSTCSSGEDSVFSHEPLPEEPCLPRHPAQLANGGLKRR

A word on the inhibition: it is the change of the read-out against control, counted positive when it falls. For `O=C(Nc1ccc(Oc2ccc3[nH]c(NC(=O)c4ccco4)nc3c2)cc1)Nc1cc(C(F)(F)F)ccc1F`, the inhibition in test [1] is 5.37%; in [2], 0.02%; in [3], 0.11%; in [4] it was -3.4%; in test [5], 9.84%; in [6] it was -3.04%. For the same compound, the inhibition was 33.2% in test [7]; -0.92% in [8]; 7.51% in [9]; -1.82% in [10]; -2.3% in test [11]; 1.62% in test [12]. Moreover, the inhibition in test [13] came to 9.51%; in [14] it was 23.6%; in [15], 78.8%; in [16], 15%; in test [17] it was 70.7%; in test [18] it was 1.75%. In addition, the inhibition in test [19] is -3.76%; in test [20], 5.34%.

Turning to `COc1cc(Nc2nccc(-c3cnn4ncccc34)n2)cc(OC)c1`, the inhibition in [1] was 58.6%; in [2], 10.7%; in test [3], 53.2%; in test [4] it was -4.05%; in [5], 7.3%; in test [6], 1.71%. Also, the inhibition was 23% in test [7]; 4% in test [8]; 20.5% in test [9]; 1.2% in test [10]; 0.03% in test [11]; 6.85% in [12]. For the same compound, the inhibition was determined as 36.9% in test [13]; 10.4% in test [14]; 30.9% in test [15]; 59.6% in test [16]; 90.8% in test [17]; 27% in test [18]. Further, the values for the inhibition in test [19] and in test [20] were 31.8% and 1.77%, respectively.

With `CS(=O)(=O)Nc1cccc(-c2ccc3c(NC(=O)C4CC4)n[nH]c3c2)c1`, the inhibition in [1] is 0.02%; in test [2] it was 0.9%; in [3], 1.23%; in test [4] it was -6.27%; in test [5], 0.55%; in test [6], -3.44%. Besides, the inhibition in test [7] was 5.34%; in test [8], 1.56%; in test [9], 2.41%; in [10] it was -5.5%; in test [11] it was -2.02%; in [12] it was -0.31%. The inhibition is 4.5% in [13]; -2.92% in [14]; -1.44% in [15]; 0.45% in [16]; 0.14% in test [17]; -1.25% in test [18]. Moreover, the figures for the inhibition in test [19] and in [20] were -0.54% and 2.53%, respectively.

`NS(=O)(=O)c1ccc(-c2cc3ccncc3cc2OCc2ccccc2)cc1`: the inhibition worked out at 8.24% in test [1]; 2.42% in test [2]; 4.62% in test [3]; 4.72% in [4]; 3.35% in [5]; 2.27% in test [6]. Further, the inhibition in test [7] was 3.78%; in test [8] it was 2.04%; in [9], 2.76%; in test [10], -2.59%; in test [11], 4.68%; in [12], 5.99%. Also, the inhibition is 4.64% in test [13]; 0.22% in test [14]; 2.57% in test [15]; 2.19% in test [16]; 2.5% in [17]; -4.03% in [18]. In addition, the inhibition in test [19] was -0.94%; in [20], 3.82%.

On to `O=S(=O)(CCOCc1ccc(-c2ccc3ncnc(Nc4ccc(OCc5cccc(F)c5)c(Cl)c4)c3c2)o1)c1ccccc1`, for which the inhibition is -0.81% in [1]; 0.82% in test [2]; 1.19% in test [3]; 1.05% in test [4]; 5.27% in test [5]; -0.62% in [6]. In addition, the inhibition was 3.75% in test [7]; 0.41% in [8]; 6.24% in test [9]; 1.07% in test [10]; 0.08% in test [11]; -0.06% in test [12]. The inhibition is 2.31% in test [13]; -2.31% in test [14]; 0.57% in [15]; 4.16% in test [16]; 2.25% in test [17]; -3.61% in test [18]. Further, the results for the inhibition in test [19] and in test [20] were -0.44% and -0.84%, respectively.

These data come from ChEMBL document CHEMBL1961873, “Compounds: GSK PKIS; Assays: Nanosyn kinase panel” (2012).
